# Compounds without any hit were thinned out: in the full panel of roughly 83,000, 20% have a hit.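 Single-dose data. Exposure time 48 hours. Values below 10 considered active.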 Values without a mark were called inactive. Activity calls are given as the source filed them.
# Tested on: MDA-MB-468 breast
# Test: NCI-60 one-dose screen, 48 h (100 = growth as untreated, 0 = no growth, -100 = all killed)
# Details: 10 µM unless noted
row,SMILES,growth
1,O=C(NNc1nc2cc(F)c(F)cc2n2c(CN3CC4CNCC4C3)ccc12)c1cnccn1 (stereo not given),-4.58% (active)
2,Nc1c(S(=O)(=O)O)cc2c3c(cccc13)C(=O)OC2=O,85.9%
3,COc1ccc(/C=C2\CCC3C(CCCC34OCCO4)C2=O)cc1 (stereo not given),70.5%
4,CCOC(=O)/C(=C/c1ccc(OC)cc1)N(CC)CC,106%
5,CCCCN1CCCC[C@@H]1C(=O)N[C@H](C(=O)N(C)[C@H](CCc1nc(C(=O)N[C@@H](Cc2ccccc2)C[C@H](C)C(=O)OC)cs1)C(C)C)C(C)C,22.3%
6,CCCN1C(=O)/C(=c2\sc3n(c2=O)C2C(NN=3)N(CC)C(=O)N2CC)c2ccccc21 (stereo not given),4.78% (active)
7,Cc1nn(-c2ccc(F)cc2)c2ncnc(Oc3ccc(NC(=O)Nc4ccc(Cl)c(C(F)(F)F)c4)cc3)c12,97.8%
8,CN1CCN(CCCOC(=O)c2c3c(n4ccccc24)C(=O)c2ncccc2C3=O)CC1,43.7%
9,O=C1c2cc(Cl)ccc2Oc2cc([N+](=O)[O-])ccc2N1c1ccc(F)cc1F,91.6%
10,c1cc[c]([Bi]([c]2ccccc2)[c]2ccccc2)cc1,84.7%
11,COc1ccc(-c2nc(N)ncc2Oc2ccccc2OC)c(O)c1,-2.89% (active)
12,C/C(=C\c1ccccc1)C(O)C(=O)c1nc2ccc([N+](=O)[O-])cc2[nH]c1=O (stereo not given),89.7%
13,CCn1cc(-c2ccnc(NCCNS(=O)(=O)c3ccc(Br)cc3)c2)c(-c2cccc(OC)c2)n1,60.6%
14,CCCCCCNC(=O)Oc1ccc(/C(=C(\C)c2ccccc2)c2ccc(OCCN3CCCCC3)cc2)cc1,64.2%
15,[O-]/[N+](=C\c1ccc(-n2cc(Cc3ccccc3Cc3cn(-c4ccc(/C=[N+](/[O-])c5ccccc5)cc4)nn3)nn2)cc1)c1ccccc1,96.6%
16,COc1cc(-c2nc(SC(C)C)n(C(C)C)c(=O)c2C#N)ccc1OCc1ccccc1,66.8%
17,COc1ccc(/C=N\NC(=O)CN2CCN(c3cc4c(cc3F)c(=O)c(C(=O)N/N=C/c3ccc(OC)cc3)cn4C3CC3)CC2)cc1,84.3%
18,COC(c1ccc2ccccc2c1)C(C)C(F)F (stereo not given),99.7%
19,Cc1nn(-c2ccc(-c3ccc(OC(F)(F)F)cc3)cc2)c2nc(-c3ccccc3)nc(N)c12,82.6%
20,CN(C)CCCOc1c(Br)cc(/C=C/C(=O)N(C)CCc2cc(Br)c(OCCCN(C)C)c(Br)c2)cc1Br,91.4%

row,SMILES,growth
1,CC1(C)CC[C@]2(C(=O)NCCCCCCN(CCCN)CCCN)CC[C@]3(C)C(=CC[C@@H]4[C@@]5(C)CC[C@H](O)C(C)(C)[C@@H]5CC[C@]43C)[C@@H]2C1,98.6%
2,Cc1cc2nc3c(=O)[nH]c(=O)nc-3n(CC=O)c2cc1C,95.8%
3,COc1ccc(C(=O)CSc2nc(-c3cc(OC)ccc3OC)cc(-c3ccc(Cl)cc3)c2C#N)cc1,25.8%
4,CCCCC/C(C=C(C#N)C#N)=C/c1ccccc1,97.9%
5,COC(=O)CCSC1=C(C)C(=O)c2ccccc2C1=O,-24.5% (active)
6,N#CSc1cc(S(N)(=O)=O)ccc1N,105%
7,Cc1ccc(Cn2c(-c3cccs3)nc3ccccc32)cc1,67.5%
8,N#C/C(=C\c1ccc(N2CCCCC2)cc1)C(=O)Nc1sc2c(c1C#N)CCC2,119%
9,CCC(C)(O)c1ccc(C)cc1 (stereo not given),110%
10,O=C(O)Cc1ccc(Cl)cc1,106%
11,COc1ccc(-c2ccc3cnc4sc(-c5ccc(OC)cc5)nc4c3n2)cc1,96.5%
12,COc1ccc(OC)c(Nc2nnc(-c3ccc(Cl)cc3)o2)c1,74.2%
13,Nc1nc(N)c2cc(S(=O)(=O)c3cccc(C(F)(F)F)c3)ccc2n1,38.9%
14,O=C(/C=C/c1cccc(O)c1)c1ccc(O)cc1,40.9%
15,O=C(c1ccccc1)C1CCC1,110%
16,O=C(Nc1ccc(F)cc1)ON=C1CCCCC1,105% [100 µM]
17,CNC(=O)c1cc(Oc2cccc3nc(NC(=O)Nc4ccc(F)cc4F)ccc23)ccn1,42.1%
18,Oc1c(CN2CCCC2)cc(CSCc2ccccc2)c2cccnc12,-33.1% (active)
19,COc1ccc(/C=N/NC(=O)c2cnn3c2NC(c2ccccc2)C3)cc1OC1CCCC1 (stereo not given),91.1%
20,CCCCNC(=O)Oc1ccc(/C(=C(/C)Cc2ccc(OC)cc2)c2ccc(OCCN3CCCC3)cc2)cc1,53.5%

# From PubChem BioAssay (NCI)
